In PubChem BioAssay (NCATS):
Records with an inconclusive call do not appear. Where a call stands in place of a potency, no number is given. Calls of active or inactive are those of the source. Calls follow the shape of the dose curve; as a rule, active = well fitted inhibition curve with a large enough effect; inconclusive = small, poorly fitted or top-dose-only effect; inactive = flat fitted curve, though single readings scatter.

Assays:
Experiment in all cases: qHTS profiling for inhibitors of Plasmodium falciparum proliferation (AID 504749); also: nearly all actives have a fitted effect of over 60% in size
Details in all cases: P. falciparum in erythrocytes, SYBR Green DNA, 72 h; series mostly up to 28.7 µM
[1] = test system: C2A
Method in brief: (§1)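 P. falciparum-infected erythrocytes (0.3% parasitemia, 2.5% hematocrit) incubated with compound 72 h at 37 C, 5% CO2. Parasite DNA detected by SYBR Green after lysis, overnight at room temperature; normalised to 0.29 uM artemisinin and DMSO.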

[2] = test system: CP185
Method in brief: as §1

[3] = test system: CP191
Method in brief: as §1

[4] = test system: CP211
Method in brief: as §1

[5] = test system: CP217
Method in brief: as §1

[6] = test system: CP237
Method in brief: as §1

[7] = test system: CP238
Method in brief: as §1

[8] = test system: CP250
Method in brief: as §1

[9] = test system: CP252
Method in brief: as §1

[10] = test system: CP256
Method in brief: as §1

[11] = test system: CP265
Method in brief: as §1

[12] = test system: CP329
Method in brief: as §1

[13] = test system: DIV30
Method in brief: as §1

[14] = test system: ECU
Method in brief: as §1

[15] = test system: HB3
Method in brief: as §1

[16] = test system: P93_24
Method in brief: as §1

[17] = test system: PC15
Method in brief: as §1

[18] = test system: PC26
Method in brief: as §1

[19] = test system: SC27B
Method in brief: as §1

[20] = test system: TAB113
Method in brief: as §1
Potency is read from the fitted curve at half-maximal effect.

Row | Structure (SMILES) | Potency [1] | Potency [2] | Potency [3] | Potency [4] | Potency [5] | Potency [6] | Potency [7] | Potency [8] | Potency [9] | Potency [10] | Potency [11] | Potency [12] | Potency [13] | Potency [14] | Potency [15] | Potency [16] | Potency [17] | Potency [18] | Potency [19] | Potency [20]
1 | O=C(O)[C@@H](O)[C@@H](O)[C@H](O)C(=O)CO | inactive | inactive | inactive | inactive | inactive | inactive | inactive | inactive | inactive | inactive | inactive | inactive | inactive | inactive | inactive | inactive | inactive | inactive | inactive | inactive
2 | CC(C)(C)c1ccc(CN2CCN([C@H](c3ccccc3)c3ccc(Cl)cc3)CC2)cc1 | 10 µM (active) | 10 µM (active) | 10 µM (active) | inactive | 8.91 µM (active) | 7.94 µM (active) | 8.91 µM (active) | 8.91 µM (active) | 11.2 µM (active) | 10 µM (active) | 12.6 µM (active) | inactive | inactive | 10 µM (active) | 8.91 µM (active) | 11.2 µM (active) | 11.2 µM (active) | inactive | 10 µM (active) | 6.31 µM (active)
3 | Cc1onc(-c2c(F)cccc2Cl)c1C(=O)N[C@@H]1C(=O)N2[C@H]1SC(C)(C)[C@H]2C(=O)O | inactive | inactive | inactive | inactive | inactive | inactive | inactive | inactive | inactive | inactive | inactive | inactive | inactive | inactive | inactive | inactive | inactive | inactive | inactive | inactive
4 | CC1(C)S[C@@H]2[C@H](NC(=O)Cc3ccccc3)C(=O)N2[C@@H]1C(=O)O | inactive | inactive | inactive | inactive | inactive | inactive | inactive | inactive | inactive | inactive | inactive | inactive | inactive | inactive | inactive | inactive | inactive | inactive | inactive | inactive
5 | C[C@H](CCC(=O)O)[C@H]1CC[C@@H]2[C@H]3[C@@H](C[C@@H](O)[C@]21C)[C@]1(C)CC[C@H](O)C[C@@H]1C[C@@H]3O | inactive | inactive | inactive | inactive | inactive | inactive | inactive | inactive | inactive | inactive | inactive | inactive | inactive | inactive | inactive | inactive | inactive | inactive | inactive | inactive
